D2 ag-1 = agonists of human D2 dopamine receptor (beta-arrestin); P14416; DiscoveRx PathHunter D2 beta-arrestin, luminescence, 90 min; 100% = 57 uM dopamine signal; activation, % (concentration not given with the values); actives 0.084% (n = 360,000); in the data active = activation above about 40%
Target sequence (P14416 whole entry, looked up): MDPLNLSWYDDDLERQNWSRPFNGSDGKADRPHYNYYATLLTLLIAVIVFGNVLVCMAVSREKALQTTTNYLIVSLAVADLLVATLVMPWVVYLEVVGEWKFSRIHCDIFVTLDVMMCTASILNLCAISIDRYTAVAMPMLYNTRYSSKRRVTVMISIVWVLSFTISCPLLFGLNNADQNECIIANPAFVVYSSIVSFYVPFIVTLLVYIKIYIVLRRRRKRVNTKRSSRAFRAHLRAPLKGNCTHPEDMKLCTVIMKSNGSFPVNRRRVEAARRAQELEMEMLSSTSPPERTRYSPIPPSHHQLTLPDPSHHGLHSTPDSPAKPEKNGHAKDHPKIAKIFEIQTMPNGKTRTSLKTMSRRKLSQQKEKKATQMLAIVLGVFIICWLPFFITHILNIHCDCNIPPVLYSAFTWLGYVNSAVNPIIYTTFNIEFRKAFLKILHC
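Agonist mode: compounds alone added to overnight-plated D2 PathHunter cells for 90 min at 37 C, with 57 uM final dopamine (EC100) defining full response. Beta-arrestin recruitment detected by chemiluminescent reagent, read after 1 h at ambient temperature.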
D2 ag-2 = activates the human D2 dopamine receptor; P14416; HEK293 T-REx D2 cells, calcium flux agonist mode; activation, % at 2 µM; actives 0.53% (n = 340,000);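 active = activation over 3 SD above normal in the single-dose calcium agonist read, cut at about 30% in these data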
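Tetracycline-induced HEK293 T-REx cells with force-coupled D2 receptor, plated overnight at 30 C, loaded with no-wash calcium dye. After a 10 s baseline, compound was pin-added and calcium flux read kinetically for 180 s; calcium rises flagged agonists.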
D2 PAM-1 = positively modulates the human D2 dopamine receptor allosterically. P14416. HEK293 T-REx D2, calcium flux, EC20 dopamine potentiation. potentiation, % at 10 µM. actives 0.34% (n = 340,000);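 active = potentiation over 3 SD above the plate norm, cut at about 30% in these data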
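Potentiation of an EC20 dopamine calcium response is measured in a force-coupled, tetracycline-inducible Hek293 Trex D2 line. Compound-only kinetic reads over 180 s flag agonists before dopamine addition.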
D2 antagonist = antagonizes the human D2 dopamine receptor; P14416; HEK293 TREx D2 cells, calcium flux, dopamine EC80; inhibition, % at 10 µM; actives 2% (n = 340,000); in the data active = inhibition above about 30%; inactive = below that, where a call was filed
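HEK293 T-REx D2 cells, tet-induced, calcium dye no-wash. Cpd pintool add, 180 s kinetic, then EC80 DA, 180 s kinetic. Ca flux read.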
D2 PAM-2 = human D2 receptor positive allosteric modulation | AID 624464 | actives 0.23% (n = 360,000) | DiscoveRx D2 beta-arrestin cells, luminescence, 90 min; 100% = 57 uM dopamine signal | potentiation, % (concentration not given with the values); in the data active = potentiation above about 50%
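PathHunter D2 cells, attached overnight at 37 deg C, received compound in DMSO plus dopamine at EC20 (50 nM final) for 90 min at 37 deg C. Beta-arrestin recruitment was read as luminescence after 1 h with detection reagent at ambient temperature.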
Numbers stand for hits. This is a sample that favours compounds with a hit; in the whole collection about 2.4% have one here.

For CC(C)CC(=O)N1CCN(Cc2cccc(F)c2)CC1 the results were D2 ag-1 inactive, D2 ag-2 inactive, D2 PAM-1 inactive, D2 antagonist inactive and D2 PAM-2 inactive.
Screening CCn1c2c(c(=O)n3ncc(C(=O)N4CCN(c5ccc(Cl)cc5)CC4)c13)CN(Cc1ccc(OC)cc1)CC2 returned D2 ag-2 inactive and D2 PAM-1 inactive.
For COC(=O)CC(NS(=O)(=O)c1cccs1)c1ccccc1Cl (stereo not given) the results were D2 ag-1 inactive, D2 ag-2 inactive, D2 PAM-1 inactive, D2 antagonist 34.7 and D2 PAM-2 inactive.
Screening CCc1cccc(CC)c1-n1c(-c2cccnc2)n[nH]c1=S returned D2 ag-1 inactive, D2 ag-2 inactive, D2 PAM-1 inactive, D2 antagonist 66 and D2 PAM-2 inactive.
For COc1ccccc1-c1cc(C(=O)NCc2ccccc2)no1 the results were D2 ag-1 inactive, D2 ag-2 inactive, D2 PAM-1 inactive, D2 antagonist 80.6 and D2 PAM-2 inactive.
Cc1ccccc1CN1C[C@@H]2C[C@@H](c3cnc(N4CCOCC4)s3)N3CCC[C@@]23C1=O was read as D2 ag-1 inactive, D2 ag-2 inactive, D2 PAM-1 inactive, D2 antagonist 37 and D2 PAM-2 inactive.
`COc1ccc(CCNC(=O)Cn2nc(C)n3c(cc4cc(F)ccc43)c2=O)cc1OC` gave D2 ag-2 inactive and D2 PAM-1 inactive.
For CN(C)S(=O)(=O)c1ccc(N2CCCC2)c(C(=O)NNC(=O)COc2ccccc2F)c1 the results were D2 ag-1 inactive, D2 ag-2 inactive, D2 PAM-1 inactive, D2 antagonist 57.0 and D2 PAM-2 inactive.
Screening O=[N+]([O-])c1c(Nc2ccc(O)cc2)cc(Cl)c2nonc12 returned D2 ag-1 inactive, D2 ag-2 inactive, D2 PAM-1 inactive, D2 antagonist 37 and D2 PAM-2 inactive.
For COCCCNC(=O)c1cc2c(=O)n3cccc(C)c3nc2n(C(C)C)c1=N the results were D2 ag-1 inactive, D2 ag-2 inactive, D2 PAM-1 inactive, D2 antagonist 34 and D2 PAM-2 inactive.
`CN(CC(=O)Nc1ccccc1C(F)(F)F)C(=O)c1ccccc1Sc1ccccc1C#N` gave D2 ag-1 inactive, D2 ag-2 inactive, D2 PAM-1 inactive, D2 antagonist inactive and D2 PAM-2 inactive.
Cc1c(NC(=O)COc2cccc(F)c2)c(=O)n(-c2ccccc2)n1C was read as D2 ag-1 inactive, D2 ag-2 inactive, D2 PAM-1 inactive, D2 antagonist inactive and D2 PAM-2 inactive.
Screening CCCOc1ccc(N)cc1N returned D2 ag-1 inactive, D2 ag-2 inactive, D2 PAM-1 inactive, D2 antagonist inactive and D2 PAM-2 66.
For O=C(Cn1c2[n+](c3ccc(C(F)(F)F)cc31)CCCCC2)Nc1ccc(Br)cc1 the results were D2 ag-1 inactive, D2 ag-2 inactive, D2 PAM-1 inactive, D2 antagonist 56 and D2 PAM-2 inactive.
For COc1cccc2c1Oc1ncccc1N(c1ccc(C(=O)NCc3ccccc3Cl)s1)C2 the results were D2 ag-2 inactive and D2 PAM-1 inactive.
COc1ccc(CNC(=O)c2cc(-c3ccco3)on2)cc1 was read as D2 ag-1 inactive, D2 ag-2 inactive, D2 PAM-1 inactive, D2 antagonist inactive and D2 PAM-2 inactive.
For O=C(Oc1ccc(-c2ccccc2)cc1)N1CCOCC1 the results were D2 ag-1 inactive, D2 ag-2 inactive, D2 PAM-1 inactive, D2 antagonist inactive and D2 PAM-2 inactive.
`COc1ccc(CN2C[C@@H](CO)O[C@@H](n3cnc4c(N5CCN(c6ccccc6)CC5)ncnc43)C2)cc1` gave D2 ag-1 inactive and D2 PAM-2 inactive.
Screening CS(=O)(=O)N(CC(=O)Nc1ccc2c(c1)OCCO2)c1ccc2c(c1)OCO2 returned D2 ag-1 inactive, D2 ag-2 inactive, D2 PAM-1 47.6, D2 antagonist inactive and D2 PAM-2 inactive.
`CCOc1ccccc1CNC(=O)c1c(C)oc2ncnc(N3CCOCC3)c12` gave D2 ag-2 inactive and D2 PAM-1 inactive.
COc1ccc(S(=O)(=O)NNc2nc(C)cc(C)n2)cc1Br was read as D2 ag-1 inactive, D2 ag-2 inactive, D2 PAM-1 inactive, D2 antagonist 52 and D2 PAM-2 inactive.
Cc1ccc(NC(=O)C(C)OC(=O)Cn2cnc3ccccc3c2=O)cc1 (stereo not given) was read as D2 ag-1 inactive, D2 ag-2 inactive, D2 PAM-1 inactive, D2 antagonist inactive and D2 PAM-2 inactive.
